USP2a inh = USP2a (human) protease inhibition | 330,000 tested, 0.01% active | USP2 core, Ub-CHOP2 coupled fluorogenic reporter, 485/531 | O75604 | AID 463254 | Potency, µM (top dose mostly 38.3 µM), without a hit: at the top dose activity change, negative = inhibition, usual class: inhibitors;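 note: plate controls were DMSO wells for no effect and full inhibition by NEM control for full effect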
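USP2 core (10nM final) preincubated 30min RT with compound in 20mM Tris-HCl pH 8.0, 2mM CaCl2, 2mM beta-mercaptoethanol, 0.05% CHAPS; 25nM Ub-CHOP2 plus 25nM reporter substrate added, fluorescence (Ex485/Em531) read after 60min.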
RGS4 inhibitor = human RGS4 inhibition | Potency, µM (series often up to 114 µM), without a hit: at the highest dose activity change, negative = inhibition, most hits filed as inhibitors | AID 504845 | P49798 | Transcreener GDP fluorescence polarization, RGS4-accelerated GTP hydrolysis | 390,000 tested, 0.039% active; note: % is set by controls: 0 for no effect and ±100 for the full control effect; nearly all actives have a fitted effect of over 75% in size
Target sequence (P49798 whole entry, looked up): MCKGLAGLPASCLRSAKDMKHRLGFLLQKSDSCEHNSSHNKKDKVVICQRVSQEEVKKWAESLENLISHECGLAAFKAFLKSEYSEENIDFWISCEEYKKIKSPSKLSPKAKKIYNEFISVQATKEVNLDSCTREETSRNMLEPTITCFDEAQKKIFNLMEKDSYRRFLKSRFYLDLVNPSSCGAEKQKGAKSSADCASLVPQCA
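MLSMR compounds (23 nl, pin-transferred) preincubated 10 min at room temperature with a 500nM (2x) first reagent, then RGS4 at 900nM (2x) plus Transcreener GDP mix added; fluorescence polarization (620/688 nm) read before and after 90 min at 30 °C.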
Eya2 inh = inhibitors of human Eya2 phosphatase activity | Potency, µM (titrated, usually from 76.9 µM), for the others: at the highest dose activity, negative = inhibition, most hits filed as inhibitors | 330,000 tested, 0.006% active | O00167 | recombinant Eya2, OMFP fluorescence dephosphorylation (OMFP is methylfluorescein phosphate); note: % is set by controls: 0 for no effect and ±100 for the full control effect
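Eya2 (0.2 uM) preincubated 10 min at ambient with compound, then OMFP substrate added at 50 uM; 10 min reaction in 50 mM HEPES pH 7.5, 50 mM NaCl, 5 uM MgCl2, 0.05% BSA, 1 mM DTT. Fluorescence read at Ex 485/Em 525 nm.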
ERG Ets-DNA blk = blocks human ERG Ets domain binding to DNA; 370,000 tested, 0.028% active; fluorescence polarization, His-ERG Ets domain / labelled DNA; P11308; AID 624246; Potency, µM (series often up to 76.9 µM), for the others: top-dose FP activity, negative = inhibition, usual class: inhibitors; active = well fitted inhibition curve with a large enough effect in the polarisation, with a control signal flat; inconclusive = small, poorly fitted or top-dose-only effect, or effect the other way, or a change in a side signal; inactive = no such curve, though single readings can be large or run the other way; the % refers to the polarisation;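 note: polarization taken with two DNA probes labelled with fluorescein and Texas red; % of control where 0% means no effect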
Target sequence (P11308 whole entry, looked up, the tested form may be a part): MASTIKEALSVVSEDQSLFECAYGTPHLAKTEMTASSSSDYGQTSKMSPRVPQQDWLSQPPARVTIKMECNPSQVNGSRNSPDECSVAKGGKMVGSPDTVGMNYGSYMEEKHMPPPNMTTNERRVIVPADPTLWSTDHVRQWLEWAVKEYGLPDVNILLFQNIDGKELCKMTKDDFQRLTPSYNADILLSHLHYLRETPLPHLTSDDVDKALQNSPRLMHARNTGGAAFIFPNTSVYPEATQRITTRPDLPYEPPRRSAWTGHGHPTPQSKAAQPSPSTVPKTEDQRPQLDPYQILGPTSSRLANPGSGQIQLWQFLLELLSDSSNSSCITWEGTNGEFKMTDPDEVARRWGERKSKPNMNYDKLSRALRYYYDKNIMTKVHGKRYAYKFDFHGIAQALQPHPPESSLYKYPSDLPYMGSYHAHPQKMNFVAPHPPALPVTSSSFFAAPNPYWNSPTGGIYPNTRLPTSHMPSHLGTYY
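His-tagged ERG Ets domain (1 uM in the protein solution; 300mM KCl, 50mM Tris-HCl, 1mM EDTA, 1mM DTT, pH 7.5) received compound, then a probe mix of 5 nM fluorescein-DNA and 100nM Texas-615-DNA. Fluorescence polarization was read for both dyes.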
Starred values were filed as active, the others as inactive; i = inactive; ? = inconclusive; · = no result given; ! = repeats disagree; [ ] = another dose, or the depositor's remark. Shown are actives, neighbours in structure and some others; about 0.08% of the full set was active somewhere. Unless noted, calls come from the whole dose curve; as a rule, active = well fitted curve in the direction sought with a large enough effect; inconclusive = small, poorly fitted or top-dose-only effect, or another doubt; inactive = no such curve, though single readings can be large; an effect the other way counts as inactive or inconclusive. Potency is the fitted concentration of half-maximal effect.

SMILES | USP2a inh | RGS4 inhibitor | Eya2 inh | ERG Ets-DNA blk
O=c1cc(-c2ccccc2)oc2cccc(O)c12 | · | 8.4µM*! | · | -1%
COc1ccc(-c2nc3ccc(NC(=O)CO)cc3c(=O)n2Cc2cccc(Cl)c2)cc1COc1ccc(NC(C)=O)cc1 | · | 2% | · | ·
O=C1c2ccccc2-c2onc3ccc(N4CCCC4)c1c23 | ? | ? | ? | 18µM*
NC(=O)C1=CN(C2OC(COP(=O)(O)OP(=O)(O)OC[C@H]3O[C@@H](n4cnc5c(N)ncnc54)[C@H](OP(=O)(O)O)[C@@H]3O)C(O)C2O)C=CC1 (some centres undefined) | · | 13µM* | -1% | ·
COc1ccc(CN(CCN(C)C)c2ccccn2)cc1 | -3% | 1% | 4% | ?
COc1cccc2c1C(=O)c1c(O)c3c(c(O)c1C2=O)CC(O)(C(C)=O)CC3OC1CC(O)C(O)C(C)O1 (centres undefined) | · | -31% | · | 2.5µM*
Cc1cc2ccccc2n1CCNC(=O)c1ccc(Br)cc1 | · | -16% | · | -4%
CCn1c(CSc2nnc(-c3cccnc3)n2-c2ccccc2C)nc2cc(C(=O)O)ccc21 | 2% | · | -21% | ·
COc1ccc2[nH]cc(CC(=O)O)c2c1 | 3% | 21% | 6% | -14%
N#C/C(=C\c1ccc(O)c(O)c1)C(=O)NCCCCc1ccccc1 | · | i | · | ·
COc1ccc(-c2nc3c(=O)n(C)c(=O)nc-3n(C)n2)cc1 | · | -8% | · | ·
CCn1c(CSc2n[nH]c(N)n2)nc2cc(C(=O)O)ccc21 | 2% | ? | -3% | 16µM*
S=C(NCCCN(Cc1ccc(Cl)cc1)c1ccc(Br)cn1)NCc1ccc2nc[nH]c2c1 | · | 11% | · | ·
O=c1cc(-c2ccccc2)oc2cc(O)cc(O)c12 | · | 6% | · | -2%
CC(NC(=O)/C(C#N)=C1\N=C(NC(=O)c2ccco2)c2ccccc21)c1ccccc1 (centres undefined) | -2% | 4% | 56µM* | 8%
CSc1nsc(/C=C/Nc2ccc(F)cc2)c1C#N | 1% | -25% | 10% | 21%
CCCCC(CCC(=O)Nc1ccn(-c2ccccc2)n1)C(=O)O (centres undefined) | 11% | 24%[11.4 µM] | 40µM* | -3%
Cc1ccc(C(c2nnnn2Cc2ccccc2)N2CCN(Cc3ccncc3)CC2)cc1 (centres undefined) | · | 9% | · | ·
CN1CCN(CCCN2c3ccccc3Sc3ccc(C(F)(F)F)cc32)CC1 | -1% | 19µM*! | -5% | -8%
CNCCc1cnc(CCC(c2ccccc2)c2ccccc2)[nH]1 | · | 5%[56.9 µM] | 0% | ·
CCn1c(CSc2nnc(-c3ccncc3)n2CCOC)nc2cc(C(=O)O)ccc21 | 0% | ? | -3% | 5µM*
CC[C@@H](C)[C@@H](CO[C@@H](Cc1ccccc1)C(=O)N[C@@H](CCS(C)(=O)=O)C(=O)OC(C)C)NC[C@@H](N)CS | · | i | · | ·
O=C(O)Cc1c[nH]c2ccc(O)cc12 | · | 21µM*! | 8% | 20%
Cc1cc2cc(CNS(=O)(=O)c3ccccc3)ccc2n1C | -2% | -15% | -26% | 11µM*
C#CCOCCOCCOCCNc1nc(N2CCN(C(=O)CCCCCCCCCCNC(=O)[C@H](CCCCN)n3cc(C[C@@H](C)CC)nn3)CC2)nc(N2CCN(C(=O)CCCCCCCCCCNC(=O)[C@@H]([C@H](C)O)n3cc(C)nn3)CC2)n1 | -20% | ? | -15% | 16%
SMILES | USP2a inh | RGS4 inhibitor | Eya2 inh | ERG Ets-DNA blk
N#C/C(=C\c1ccc(-c2cc(Cl)ccc2Cl)o1)C(=O)Nc1cccc2ncccc12 | · | 3µM* | 5% | ·
CCn1c(CSc2nnc3ccccn23)nc2cc(C(=O)O)ccc21 | 4% | ? | -10%[15.4 µM] | ?
CC[C@H](NC(C)C)[C@H](O)c1ccc(O)c2[nH]c(=O)ccc12 | · | 24µM*! | · | ·
CC(NC(=O)/C(C#N)=C/c1ccco1)c1ccccc1 (centres undefined) | 2% | -18% | 9% | 3%
CS(=O)(=O)Nc1ccc([N+](=O)[O-])cc1Oc1ccccc1 | 5% | 11%[56.9 µM] | 19% | 11%
CC(=O)N1CCC(C(=O)Nc2nnc(C(C)C)s2)CC1 | · | 11% | · | ·
CCCCC/C=C\C\C=C/C=C/C=C/[C@@H](SC[C@H](N)C(=O)NCC(=O)O)[C@@H](O)CCCC(=O)O | · | 27µM* | · | ·
CS(=O)(=O)Nc1ccc([N+](=O)[O-])cc1OC1CCCCC1 | · | 8.4µM*! | · | ·
Nc1ccc2c3c(cccc13)C(=O)N(c1ccccc1)C2=O | ? | 14% | ? | 25µM*
CCCC1(C)C(C#N)C(=O)NC(=O)C1C#N (centres undefined) | · | -13% | · | 18%
CC[n+]1c(/C=C/C=C2/N(C)c3ccccc3C2(C)C)sc2ccccc21 | · | 21µM* | 12% | ·
Cc1c(NC(=O)/C(C#N)=C/c2ccc(-c3cc(Cl)ccc3Cl)o2)c(=O)n(-c2ccccc2)n1C | 5% | ? | 6% | ·
CC1(C)CCC(=O)c2ccccc21 | · | 20% | · | 7%
COc1ccccc1Nc1nn2c(=O)c3ccc(C(=O)NCCc4ccccc4)cc3nc2s1 | · | -10% | · | 1%
C=C1C[C@@]23CC[C@H]4[C@@](C)(CCC[C@@]4(C)C(=O)O)[C@@H]2CC[C@]1(O)C3 | · | 5%[56.9 µM] | 7% | ·
C[C@](N)(Cc1ccc(O)cc1)C(=O)O | · | 2%[56.9 µM] | 3% | ·
CCCCCCCCCCCCCCCC(=O)NCC(COP(=O)([O-])OCC[N+](C)(C)C)OCC (centres undefined) | · | 21µM* | -3% | ·
Cc1ccc(S(=O)(=O)N2CCN(c3nc(-c4ccc(C)s4)nc4ccccc34)CC2)cc1 | · | 10% | · | ·
CC[n+]1c(/C=C/C=C/N(C(C)=O)c2ccccc2)sc2ccccc21 | 5% | ? | 14% | 14%
COc1[nH]c(/N=C/c2ccco2)c(C#N)c1C#N | · | 1% | · | ·
COc1cc2cc(C#N)c(SCC(=O)OC(C)C)nc2cc1OC | · | 10% | · | ·
COc1ccc2c3c(cccc13)C(=O)CC2 | ? | -54% | ? | 28µM*
CSc1nc(N)c2ncn([C@@H]3O[C@H](COP(=O)(O)OP(=O)(O)OP(=O)(O)O)[C@@H](O)[C@H]3O)c2n1 | · | 12µM*! | 3% | ·
CSc1nsc(/C=C/Nc2ccc(O)cc2C)c1C#N | -1% | ? | 8% | 8.9µM*
C[C@](N)(Cc1ccc(O)c(O)c1)C(=O)O | ? | 27µM*! | 2% | 2%
SMILES | USP2a inh | RGS4 inhibitor | Eya2 inh | ERG Ets-DNA blk
CCn1nc(-c2ccccc2C)nc2c(=O)n(C)c(=O)nc1-2 | · | -40% | · | ·
O=C(CSc1nnnn1-c1ccc(F)cc1)c1ccc(O)c(O)c1 | 5.6µM* | -14% | 2% | 1%
Nc1nc(N2CCN(C(c3ccccc3)c3ccccc3)CC2)n[nH]1 | -16% | -35% | 5% | -4%
Cc1ccc2c(C)c(C(=O)N(C)C(C)c3ccon3)oc2c1C (centres undefined) | 2% | -8% | -3% | 32µM*
C#CCOCCOCCOCCNc1nc(N2CCN(C(=O)CCCCCCCCCCNC(=O)[C@H](CO)n3cc(CCCCCN)nn3)CC2)nc(N2CCN(C(=O)CCCCCCCCCCNC(=O)[C@H](CCCN=C(N)N)n3cc(C[C@@H](C)CC)nn3)CC2)n1 | ? | · | -31% | ·
OCc1ccc(-c2nn(Cc3ccccc3)c3ccccc23)o1 | -6% | 24µM*! | 1% | -8%

Screens: PubChem BioAssay, National Center for Advancing Translational Sciences (NCATS)
